In PubChem BioAssay (NCI) one finds growth data, which are given here for 9 compounds.

Common to all, as to experiment: NCI-60 one-dose screen, 48 h (100 = growth as untreated, 0 = no growth, -100 = all killed)
One test concerns SK-MEL-2 melanoma. To be noted: 10 µM unless noted.
A further test relates to EKVX NSCLC. To be noted: 10 µM unless noted.
The subject of the next test is SN12C renal. To be noted: 10 µM unless noted.
A further test has as its system UO-31 renal. To be noted: 10 µM unless noted.
The subject of the next test is TK-10 renal. To be noted: 10 µM unless noted.
A further test has as its system ACHN renal. To be noted: 10 µM unless noted.
A further test relates to CAKI-1 renal. To be noted: 10 µM unless noted.
In a further test the test system is MOLT-4 leukemia. To be noted: 10 µM unless noted.
In another test the test system is SR leukemia. To be noted: 10 µM unless noted.
The subject of another test is RPMI-8226 leukemia. To be noted: 10 µM.
Another test relates to OVCAR-8 ovarian. To be noted: 10 µM unless noted.
A further test deals with OVCAR-5 ovarian. To be noted: 10 µM unless noted.
The subject of another test is IGROV1 ovarian. To be noted: 10 µM unless noted.
A further test relates to OVCAR-3 ovarian. To be noted: 10 µM unless noted.
The subject of a further test is HS 578T breast. To be noted: 10 µM unless noted.
A further test concerns NCI/ADR-RES ovarian. To be noted: 10 µM unless noted.
The next test relates to CCRF-CEM leukemia. To be noted: 10 µM unless noted.
For another test, the system named is SK-OV-3 ovarian. To be noted: 10 µM.
The subject of a further test is OVCAR-4 ovarian. To be noted: 10 µM unless noted.
The test system of a further test is A498 renal. To be noted: 10 µM unless noted.

Structures are written as SMILES. This is part of a sample that, as a whole, favours compounds with a hit. Of some 83,000 tested, about 20% had one in any assay.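 Assay: single dose, 48 h. Readout: percent growth (0 = no net growth; negative = cell death). Active: <10.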 Values without a mark were called inactive. The source made the active and inactive calls.

`COC(=O)c1c2c(c(C)[n+]([O-])c1C)C(=O)C=C(NCc1cccc(OC)c1)C2=O`: the growth in the test with SK-MEL-2 melanoma was -64.6% (active); in the test with EKVX NSCLC, -68.7% (active); in the test on SN12C renal, -93.4% (active); in the test with UO-31 renal, -62.5% (active); with TK-10 renal, 4.5% (active); in the test with ACHN renal it was -81.5% (active). The growth in the test on CAKI-1 renal is -32.6% (active); in the test on MOLT-4 leukemia, -45.9% (active); with SR leukemia it was -8.2% (active); with RPMI-8226 leukemia, -35.5% (active); in the test with OVCAR-8 ovarian, -23.7% (active); in the test with OVCAR-5 ovarian, -90.3% (active). For the same compound, the growth is -64% (active) with IGROV1 ovarian, -51% (active) in the test on OVCAR-3 ovarian, -22.2% (active) in the test with HS 578T breast and -25.6% (active) in the test with NCI/ADR-RES ovarian.
Regarding `CCOc1ccc(/C=N\N2CCCCCC2)cc1OCC`, the growth was 103% in the test with SK-MEL-2 melanoma; 76.8% with EKVX NSCLC; 82.7% in the test with SN12C renal; 97.7% with TK-10 renal; 88.7% in the test on ACHN renal; 90.8% with CAKI-1 renal. Also, the growth in the test with CCRF-CEM leukemia is 102%; in the test on MOLT-4 leukemia, 106%; in the test with SR leukemia it was 89.6%; in the test on RPMI-8226 leukemia, 83.4%; in the test with OVCAR-8 ovarian, 101%; with OVCAR-5 ovarian it was 95%. The growth in the test on SK-OV-3 ovarian was 91.6%; in the test with OVCAR-3 ovarian, 104%; in the test with HS 578T breast, 120%.
For `CSc1nnc(-c2sc3nnc(-c4ccccc4)c(-c4ccccc4)c3c2O)o1`, the growth with SK-MEL-2 melanoma was 102%; with EKVX NSCLC it was 77.5%; in the test with SN12C renal it was 75.7%; with TK-10 renal, 100%; with ACHN renal, 83.6%; with CAKI-1 renal, 43.5%. In addition, the growth was 47.4% in the test on CCRF-CEM leukemia; 61.8% in the test with MOLT-4 leukemia; 62.5% in the test on SR leukemia; 67.2% in the test with RPMI-8226 leukemia; 85.8% in the test on OVCAR-8 ovarian; 85.5% in the test with SK-OV-3 ovarian. The figures for the growth with OVCAR-3 ovarian and with HS 578T breast were 86.8% and 98.4%, respectively.
Regarding `CC(=O)Nc1ccc(S(=O)(=O)N/N=C\c2ccc(Cl)c(Cl)c2)cc1`, the growth in the test with SK-MEL-2 melanoma is 90.6%; in the test with EKVX NSCLC, 99.7%; in the test on SN12C renal, 99.1%; with TK-10 renal, 93.2%; in the test on ACHN renal, 98.5%; in the test with CAKI-1 renal, 91.5%. In addition, the growth in the test with CCRF-CEM leukemia is 92.8%; in the test on MOLT-4 leukemia, 100%; in the test with RPMI-8226 leukemia, 92.5%; in the test on OVCAR-8 ovarian, 103%; in the test with OVCAR-5 ovarian, 108%; with OVCAR-4 ovarian, 113%. In addition, the growth with SK-OV-3 ovarian was 105%; with OVCAR-3 ovarian, 111%; with HS 578T breast it was 103%.
As for `c1ccc(-c2n(Cc3ccc4ccccc4c3)c3ccccc3[n+]2Cc2ccc3ccccc3c2)cc1`, the growth in the test on SK-MEL-2 melanoma was -36.1% (active); with EKVX NSCLC it was 3.45% (active); with SN12C renal, -79.4% (active); in the test on UO-31 renal, -79.7% (active); in the test on ACHN renal, -4.48% (active); in the test with CAKI-1 renal, -44.7% (active). The growth is -40.6% (active) in the test with A498 renal; 2.6% (active) in the test on CCRF-CEM leukemia; -21.8% (active) with MOLT-4 leukemia; -23.6% (active) in the test with SR leukemia; -22.9% (active) with OVCAR-8 ovarian; 2.69% (active) with OVCAR-5 ovarian. The growth is -4.85% (active) with OVCAR-4 ovarian; -77.5% (active) in the test on IGROV1 ovarian; -84.2% (active) in the test with OVCAR-3 ovarian; -33.8% (active) with HS 578T breast; 46.4% with NCI/ADR-RES ovarian.
As for `COc1ccc(OC2=CC(=O)c3ccc(C)nc3C2=O)cc1`, the growth with SK-MEL-2 melanoma is 99.5%; in the test on EKVX NSCLC, 96.5%; with SN12C renal, 88.3%; in the test with UO-31 renal, 92.3%; in the test with TK-10 renal, 112%; in the test on ACHN renal, 51.4%. Besides, the growth in the test with CAKI-1 renal was 82.5%; in the test on MOLT-4 leukemia it was 66.5%; in the test on SR leukemia, 51.2%; in the test with RPMI-8226 leukemia, 79.7%; with OVCAR-8 ovarian, 80.7%; with OVCAR-5 ovarian, 114%. For the same compound, the growth in the test on IGROV1 ovarian was 87.8%; in the test on OVCAR-3 ovarian, 72.3%; in the test on HS 578T breast it was 83.2%; in the test with NCI/ADR-RES ovarian, 87.5%.
For the compound `C=C(C)COC(=O)c1ccccc1C(=O)OCC1(C)CO1` (stereo unspecified), the growth is 97.5% in the test with SK-MEL-2 melanoma; 103% with EKVX NSCLC; 95.9% with SN12C renal; 102% with TK-10 renal; 105% in the test with ACHN renal; 96.6% in the test on CAKI-1 renal. Also, the growth with A498 renal was 108%; in the test on MOLT-4 leukemia, 99.7%; in the test on RPMI-8226 leukemia, 110%; in the test with OVCAR-8 ovarian, 95.6%; with OVCAR-5 ovarian it was 96.8%; in the test on OVCAR-4 ovarian, 110%. The growth with SK-OV-3 ovarian was 110%; with OVCAR-3 ovarian it was 108%; with HS 578T breast, 104%; with NCI/ADR-RES ovarian it was 101%.
For the compound `CCOC(=O)n1cc(C2=C(c3cn(C)c4ccccc34)COC2=O)c2ccccc21`, the growth is 57.8% in the test on SK-MEL-2 melanoma; 45.2% with EKVX NSCLC; 23.9% in the test with SN12C renal; 34.8% in the test on UO-31 renal; 26.6% in the test on ACHN renal; 13.2% in the test on CAKI-1 renal. The growth was -14.3% (active) in the test with A498 renal; 16.8% with CCRF-CEM leukemia; 18.3% with MOLT-4 leukemia; 16.5% with OVCAR-8 ovarian; 29.9% in the test with OVCAR-5 ovarian; 28.8% with OVCAR-4 ovarian. In addition, the growth with IGROV1 ovarian was 14.7%; in the test on OVCAR-3 ovarian, -29.8% (active); in the test with HS 578T breast, 9.62% (active); in the test on NCI/ADR-RES ovarian it was 2.15% (active).
As to `O=c1c2c(=NCCN3CCCC3)cc3c(=O)n(CCCN4CCOCC4)c(=O)c4ccc(c(O)n1CCCN1CCOCC1)c2c4-3`, the growth is -27.2% (active) with SK-MEL-2 melanoma; -12.8% (active) in the test with EKVX NSCLC; 4.69% (active) with SN12C renal; 0.795% (active) in the test on UO-31 renal; 2.23% (active) in the test on ACHN renal; 8.73% (active) with CAKI-1 renal. Moreover, the growth was -78.9% (active) in the test with A498 renal; 1.35% (active) with CCRF-CEM leukemia; 2.58% (active) in the test on MOLT-4 leukemia; 13.5% in the test on SR leukemia; 11.9% in the test on OVCAR-8 ovarian; -49.1% (active) with OVCAR-4 ovarian. For the same compound, the growth was 2.41% (active) with IGROV1 ovarian, -8.68% (active) in the test with OVCAR-3 ovarian, -13.9% (active) in the test on HS 578T breast and -2.98% (active) in the test with NCI/ADR-RES ovarian.
